Screening results (PubChem)
DAX1 inh-1 – DAX1 (NR0B1) inhibitors, primary screen, cell-based, HEK293, Gal4-DAX1, luciferase luminescence; inhibition, % at 6.75 µM; AID 504766, 2011; 340,000 compounds, 0.99% hits; Nuclear receptor subfamily 0 group B member 1 (Homo sapiens), P51843; HEK293 Gal4-DAX1 luciferase reporter;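 active = inhibition above the mean over all tested compounds plus 3 SD, cut at about 4.2% in these data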;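 also: 0% = DAX1-transfected cells with DMSO and 100% = empty-vector control cells with DMSO; inhibition shows as a rise in luminescence from relieved DAX1 repression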
SMARCA2 activ – SMARCA2 (BRM) function activators, primary screen, cell-based, luminescence, high throughput | MG213 cells, MMTV-luciferase reporter, dexamethasone, overnight | activation, % at 9.1 µM | 370,000 compounds, 1% hits; in the data active = activation above about 7.8%;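 also: 0% = vehicle wells and 100% = reference activator wells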
DAX1 inh-2 – DAX1 (NR0B1) inhibitors on StAR promoter, primary screen, cell-based, luminescence, SF-1 (NR5A1), full-length DAX-1; 370,000 compounds, 1.1% hits; HEK293T StAR-luciferase reporter, SF-1/DAX-1 repression relief; inhibition, % at 6.8 µM;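 active = inhibition above the mean over all tested compounds plus 3 SD, cut at about 3.6% in these data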;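 also: 0% = DAX-1 cells with DMSO and 100% = cells lacking DAX-1 with DMSO; higher inhibition means more luminescence from relief of DAX-1 repression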
hgDAF12 agonist – H. glycines DAF-12 receptor agonists, primary screen, cell-based, luminescence, HEK293, GAL4 fusion, UAS-luciferase. Nuclear hormone receptor DAF-12 (Heterodera glycines), GAL4 fusion. HEK293 GAL4-hgDAF12 UAS-luciferase reporter, agonist luminescence; normalized to butyrate control. activation, % at 6.8 µM. 370,000 compounds, 1.8% hits. AID 687014, 2013;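 active = activation above a cutoff set at the mean of all screened compounds plus 3 SD, cut at about 10% in these data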;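 also: 0% = DMSO wells and 100% = sodium butyrate wells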
hcDAF-12 act – H. contortus DAF-12 nuclear receptor activators, primary screen, cell-based, luminescence, HEK293, lit1-tk-luc reporter; HEK293 hcDAF-12 lit1-tk-luc reporter; 0% DMSO, 100% Δ7-dafachronic acid; activation, % at 6.8 µM; 370,000 compounds, 1.4% hits; AID 652067, 2013;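 active = activation above the mean of all tested compounds plus 3 SD, cut at about 5.5% in these data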;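 also: 100% = response to 3 µM Δ7-dafachronic acid high control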
ssDAF-12 act – S. stercoralis DAF-12 nuclear receptor activators, primary screen, cell-based, luminescence, HEK293, GRIP1 co-expression, lit1-tk-luc; activation, % at 6.8 µM; 370,000 compounds, 1% hits; HEK293 ssDAF-12/GRIP1 lit1-tk-luc reporter; % of 3 µM dafachronic acid response; Nuclear hormone receptor DAF-12 (Strongyloides stercoralis);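 active = activation above the mean over all tested compounds plus 3 SD, cut at about 0.9% in these data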;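 also: 0% = DMSO-only wells and 100% = 3 µM delta7-dafachronic acid wells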
DAX1 inh confirm – DAX1 (NR0B1) inhibitors relieving SF-1 repression, confirmation, cell-based, luminescence, HEK293T, full-length DAX-1, SF-1 activated StAR promoter. 2,400 compounds, 87% hits. HEK293T StAR-promoter luciferase reporter, SF-1/DAX-1 repression. inhibition, % at 6.8 µM. shares compounds with DAX1 inh-2;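 active = inhibition above the average of every tested compound plus 3 SD, cut at about 3.8% in these data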;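 also: 0% = DAX-1 cells with DMSO and 100% = no DAX-1 control cells with DMSO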
Target sequence (P51843 whole entry, looked up): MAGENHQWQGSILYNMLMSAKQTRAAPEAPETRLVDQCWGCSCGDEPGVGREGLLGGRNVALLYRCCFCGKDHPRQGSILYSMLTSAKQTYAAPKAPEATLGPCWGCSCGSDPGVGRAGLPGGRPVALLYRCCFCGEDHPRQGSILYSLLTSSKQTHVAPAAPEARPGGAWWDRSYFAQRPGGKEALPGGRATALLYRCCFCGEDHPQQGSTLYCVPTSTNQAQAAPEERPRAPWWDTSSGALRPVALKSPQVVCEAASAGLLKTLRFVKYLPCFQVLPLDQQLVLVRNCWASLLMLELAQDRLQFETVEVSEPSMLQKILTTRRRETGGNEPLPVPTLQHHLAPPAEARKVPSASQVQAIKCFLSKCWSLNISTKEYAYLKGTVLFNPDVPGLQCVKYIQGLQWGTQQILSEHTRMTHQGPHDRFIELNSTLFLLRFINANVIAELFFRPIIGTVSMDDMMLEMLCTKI
SF1 mutant ctr – StAR reporter signal changes without DAX1, counter-screen for DAX1 inhibitor project, cell-based, luminescence, AF-2 mutant SF-1, transactivation; shares compounds with DAX1 inh-2; HEK293 StAR-luciferase, SF-1 AF2 mutant; 2,400 compounds, 78% hits; inhibition, % at 6.8 µM;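 active = inhibition above the mean of all tested compounds plus 3 SD, cut at about 3% in these data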;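 also: 0% = DAX-1 transfected cells with DMSO and 100% = cells without DAX-1 with DMSO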
The depositor's hits bear a star; . = not tested or not shown. Hits are enriched below; roughly 4.8% of the tested compounds scored in any of these assays.

SMILES	DAX1 inh-1	SMARCA2 activ	DAX1 inh-2	hgDAF12 agonist	hcDAF-12 act	ssDAF-12 act	DAX1 inh confirm	SF1 mutant ctr
O=C(N[C@H](C(=O)N1CCC[C@H]1C(=O)NCCc1ccccc1Cl)c1ccccc1)c1ccco1	.	-4.0	-0.2	-0.9	-1.2	-0.5	.	.
CN[C@H]1C[C@H]2c3[nH]c4c(-c5cccc(C)c5)cccc4c3CCN2C[C@H]1[C@H](C)O	.	-5.6	-0.3	-2.6	-2.0	-1.6	.	.
CCn1c(SCc2nc3ccccc3s2)nnc1-c1ccccc1	-0.2	3.8	0.4	6.5	5.0	0.8	.	.
O=c1[nH]c2ccc(NS(=O)(=O)c3ccc(F)c(Cl)c3)cc2[nH]1	-0.9	-0.8	-0.4	-0.6	-0.1	-0.5	.	.
Nc1cc2[nH]c(=O)c3ccccc3c2cc1[N+](=O)[O-]	1.4	2.1	5.4*	6.9	2.0	-0.8	0.2	-0.9
C/C(Cc1ccccc1)=N\NC(=O)c1cccnc1	-0.4	-1.7	0.1	-1.3	-2.8	-0.3	.	.
C[C@@H](NC(=O)C[C@H]1CC[C@H]2[C@@H](COc3ccc(NC(=O)Nc4ccccc4)cc3C(=O)N2C)O1)c1ccccc1	.	-5.7	0.9	0.2	-1.6	-1.2	.	.
Cc1ccc2oc(-c3cccc(NC(=S)NC(=O)c4cccs4)c3)nc2c1	1.1	6.5	1.1	3.5	2.7	-0.7	.	.
Nc1ccc(-c2nc3cc(N)ccc3s2)cc1	0.1	4.0	4.8*	20.9*	6.5*	1.0*	11.0*	4.2*
Fc1ccc(-c2nnc(-c3ccc(Cl)cc3Cl)o2)cc1	2.0	4.0	5.3*	12.3*	4.9	0.5	8.3*	3.6*
OC(c1ccc(F)cc1)c1ncc(-c2ccccc2Cl)[nH]1 (configuration not stated)	.	4.9	1.0	6.5	1.8	0.3	.	.
O=C1CN(c2nc(-c3cccnc3)nc3sc4c(c23)CCCC4)CCN1	-1.1	3.8	-0.9	-2.1	-3.4	-2.2	.	.
COc1cccc(C(=O)N/N=c2\sc3ccccc3n2C)c1	0.0	0.7	0.2	1.4	0.2	-2.2	.	.
Cc1occc1C(=O)NNC(=O)Nc1ccc(F)cc1F	-1.3	1.1	-0.3	1.1	0.4	-1.1	.	.
CCc1nnc(NC(=O)c2cc(C)oc2C)s1	0.9	5.5	9.5*	8.8	5.5	0.6	7.9*	5.6*
CC(C)[C@H](NC(=O)CC1CCCC1)C(=O)N1CCC[C@H]1C(=O)NCc1ccccc1	.	1.3	-0.2	-0.9	0.3	-1.0	.	.
N#Cc1c(NC(=O)/C=C/c2ccco2)sc2c1CCCC2	2.2	3.6	5.1*	6.1	6.2*	0.7	31.4*	-5.9
CCCCCCCCN1C(=O)[C@@H](CC(=O)NCCC(C)C)C[C@@]2(C(=O)OC)C1=C[C@H](COCc1ccccc1)O[C@@H]2C	.	-2.6	-1.4	1.0	-0.5	-1.7	.	.
CC(=O)Nc1ccc(-c2ccnc3c2CC(C(=O)NCc2ccccc2)O3)cc1 (configuration not stated)	.	4.8	4.5*	-6.2	0.8	0.0	9.6*	-7.1
CCN(CC)C(=O)CSc1nnc(-c2ccccn2)n1C	.	-5.9	-0.4	2.3	-0.7	-1.1	.	.
C#CCNC(=O)C[C@H]1C[C@@]2(C(=O)OCC)CCCC3=C2N(CCC3)C1=O	.	-0.8	-1.2	-1.4	0.3	0.2	.	.
COc1ccc(O)c(C(=O)CC(=O)c2ccncc2)c1	1.7	3.6	4.7*	11.9*	0.8	-0.9	5.7*	3.6*
COc1cc(C(=O)NCCC(=O)NC(C)C)cc(OC)c1OC	-0.2	0.1	5.3*	3.7	-1.7	-1.1	0.1	-2.1
COc1ccc(/C(N)=N/OC(=O)c2cccs2)cc1OC	3.0	5.5	8.3*	7.9	0.4	-1.1	6.2*	6.1*
CC1CC(=O)c2cnc(Nc3cccc(C(F)(F)F)c3)nc2C1 (configuration not stated)	3.4	-0.1	0.2	0.0	0.0	-1.1	.	.
SMILES	DAX1 inh-1	SMARCA2 activ	DAX1 inh-2	hgDAF12 agonist	hcDAF-12 act	ssDAF-12 act	DAX1 inh confirm	SF1 mutant ctr
CC(C)N1CCc2c(sc(NC(=O)c3nc4ccccc4s3)c2C(N)=O)C1	-2.0	-3.3	-2.8	-9.0	-3.1	-1.4	.	.
COc1cc(C(=O)c2cc3c(cc2C)OCO3)cc(OC)c1OC	.	-0.3	6.5*	-0.6	-1.2	-1.5	12.8*	-8.9
O=C(N/N=C/c1ccsc1)c1ccccn1	5.0*	2.0	5.7*	13.2*	6.3*	0.6	4.7*	2.7
COC(=O)[C@]12C[C@H](CC(=O)N3CCCCC3)C(=O)N(Cc3ccco3)C1=C[C@H](C(C)C)O[C@@H]2C1CC1	.	5.0	-0.2	-2.2	0.1	-1.0	.	.
Cc1ccc(F)cc1NC(=O)COC(=O)c1ccc2ncsc2c1	-0.4	-1.1	4.7*	3.3	0.6	-0.1	3.6	0.5
Cc1cccc(C)c1NC(=O)c1cnn(-c2ccccc2)c1C	0.6	-1.7	-0.6	1.3	-0.1	-1.1	.	.
CC(=O)Nc1ccc(C(=O)Nc2ccc(S(=O)(=O)N3CCOCC3)cc2)cc1	1.1	1.1	-0.5	-1.1	-0.4	-0.9	.	.
Cc1ccc(C)c(OCc2cc(C(=O)N3CCOCC3)no2)c1	1.4	1.4	5.7*	7.0	5.4	-0.2	5.3*	4.7*
CC(=O)Nc1ccc(C(C)=NNC(=O)C2CCCC2)cc1	.	5.2	4.6*	2.9	1.3	-0.2	-2.3	-1.4
Cc1ccccc1Cn1nnc(C(=O)Nc2ccc3c(c2)OCCO3)c1N	3.8	4.5	6.2*	9.6	1.1	-0.1	8.7*	7.4*
CCNC(=S)NNC(=O)c1ccccc1OC(F)F	0.2	-4.3	0.2	0.8	0.0	-0.5	.	.
